Assay results as given in ChEMBL document CHEMBL1961873, “Compounds: GSK PKIS; Assays: Nanosyn kinase panel” (2012).

How the values were obtained:
[1] = target: Serine/threonine-protein kinase MRCK alpha (Homo sapiens) (UniProt Q5VT25); conditions: at 0.1 µM
[2] = target: Serine/threonine-protein kinase MRCK alpha (Homo sapiens) (UniProt Q5VT25); conditions: at 1 µM
[3] = target: Serine/threonine-protein kinase MRCK beta (Homo sapiens) (UniProt Q9Y5S2); conditions: at 0.1 µM
[4] = target: Serine/threonine-protein kinase MRCK beta (Homo sapiens) (UniProt Q9Y5S2); conditions: at 1 µM
[5] = target: Ribosomal protein S6 kinase alpha-5 (Homo sapiens) (UniProt O75582); conditions: at 0.1 µM
[6] = target: Ribosomal protein S6 kinase alpha-5 (Homo sapiens) (UniProt O75582); conditions: at 1 µM
[7] = target: Ribosomal protein S6 kinase alpha-4 (Homo sapiens) (UniProt O75676); conditions: at 0.1 µM
[8] = target: Ribosomal protein S6 kinase alpha-4 (Homo sapiens) (UniProt O75676); conditions: at 1 µM
[9] = target: Ribosomal protein S6 kinase beta-1 (Homo sapiens) (UniProt P23443); conditions: at 0.1 µM
[10] = target: Ribosomal protein S6 kinase beta-1 (Homo sapiens) (UniProt P23443); conditions: at 1 µM
[11] = target: T1, 3-phosphoinositide-dependent protein kinase 1 (Homo sapiens) (UniProt O15530); conditions: at 0.1 µM;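 further: values are mean inhibition of PDK1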
T1 sequence (whole entry): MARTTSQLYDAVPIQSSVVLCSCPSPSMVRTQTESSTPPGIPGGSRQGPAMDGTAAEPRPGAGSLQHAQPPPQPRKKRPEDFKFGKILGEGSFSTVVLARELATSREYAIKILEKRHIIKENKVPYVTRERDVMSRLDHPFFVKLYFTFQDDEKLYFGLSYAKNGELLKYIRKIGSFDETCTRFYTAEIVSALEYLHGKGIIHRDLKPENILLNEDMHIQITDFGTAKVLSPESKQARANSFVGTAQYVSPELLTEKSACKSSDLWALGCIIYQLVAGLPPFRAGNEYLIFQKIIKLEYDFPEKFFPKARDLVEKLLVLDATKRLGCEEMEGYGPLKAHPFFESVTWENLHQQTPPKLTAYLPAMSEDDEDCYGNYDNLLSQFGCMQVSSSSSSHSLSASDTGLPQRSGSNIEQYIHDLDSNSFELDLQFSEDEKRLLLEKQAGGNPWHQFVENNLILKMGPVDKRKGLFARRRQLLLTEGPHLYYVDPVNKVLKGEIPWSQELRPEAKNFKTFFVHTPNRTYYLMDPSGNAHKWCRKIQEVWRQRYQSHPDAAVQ

[12] = target: cAMP-dependent protein kinase catalytic subunit alpha (Homo sapiens) (UniProt P17612); conditions: at 0.1 µM
[13] = target: cAMP-dependent protein kinase catalytic subunit alpha (Homo sapiens) (UniProt P17612); conditions: at 1 µM
[14] = target: Protein kinase C alpha type (Homo sapiens) (UniProt P17252); conditions: at 0.1 µM
[15] = target: Protein kinase C alpha type (Homo sapiens) (UniProt P17252); conditions: at 1 µM
[16] = target: Protein kinase C beta type (Homo sapiens) (UniProt P05771); conditions: at 0.1 µM
[17] = target: Protein kinase C beta type (Homo sapiens) (UniProt P05771); conditions: at 1 µM
[18] = target: Protein kinase C eta type (Homo sapiens) (UniProt P24723); conditions: at 0.1 µM
[19] = target: Protein kinase C eta type (Homo sapiens) (UniProt P24723); conditions: at 1 µM
[20] = target: Protein kinase C gamma type (Homo sapiens) (UniProt P05129); conditions: at 0.1 µM;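 further: values are mean percent inhibition of PKC gamma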

Sequence of Ribosomal protein S6 kinase alpha-5 (Homo sapiens) (O75582 whole entry, looked up): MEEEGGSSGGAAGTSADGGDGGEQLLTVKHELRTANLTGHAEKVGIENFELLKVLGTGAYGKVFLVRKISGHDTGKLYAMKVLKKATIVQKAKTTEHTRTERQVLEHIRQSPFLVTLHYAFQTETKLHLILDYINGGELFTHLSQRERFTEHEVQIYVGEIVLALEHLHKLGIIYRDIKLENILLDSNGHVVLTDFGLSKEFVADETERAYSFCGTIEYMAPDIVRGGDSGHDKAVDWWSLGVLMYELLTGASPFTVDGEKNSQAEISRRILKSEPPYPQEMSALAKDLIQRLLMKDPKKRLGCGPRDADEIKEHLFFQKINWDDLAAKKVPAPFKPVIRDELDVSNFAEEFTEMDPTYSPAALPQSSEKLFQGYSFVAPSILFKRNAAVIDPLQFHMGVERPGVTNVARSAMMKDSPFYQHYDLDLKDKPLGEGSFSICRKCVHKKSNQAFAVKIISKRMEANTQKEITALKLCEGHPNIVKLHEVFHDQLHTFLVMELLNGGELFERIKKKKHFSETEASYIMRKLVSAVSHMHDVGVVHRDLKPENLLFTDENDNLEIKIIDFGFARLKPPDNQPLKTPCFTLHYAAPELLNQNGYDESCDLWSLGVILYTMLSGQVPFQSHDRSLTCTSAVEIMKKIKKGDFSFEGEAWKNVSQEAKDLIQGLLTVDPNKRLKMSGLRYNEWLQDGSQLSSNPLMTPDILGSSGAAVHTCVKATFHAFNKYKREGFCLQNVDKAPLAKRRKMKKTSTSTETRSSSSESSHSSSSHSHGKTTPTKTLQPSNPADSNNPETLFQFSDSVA
Sequence of Ribosomal protein S6 kinase alpha-4 (Homo sapiens) (O75676 whole entry, looked up): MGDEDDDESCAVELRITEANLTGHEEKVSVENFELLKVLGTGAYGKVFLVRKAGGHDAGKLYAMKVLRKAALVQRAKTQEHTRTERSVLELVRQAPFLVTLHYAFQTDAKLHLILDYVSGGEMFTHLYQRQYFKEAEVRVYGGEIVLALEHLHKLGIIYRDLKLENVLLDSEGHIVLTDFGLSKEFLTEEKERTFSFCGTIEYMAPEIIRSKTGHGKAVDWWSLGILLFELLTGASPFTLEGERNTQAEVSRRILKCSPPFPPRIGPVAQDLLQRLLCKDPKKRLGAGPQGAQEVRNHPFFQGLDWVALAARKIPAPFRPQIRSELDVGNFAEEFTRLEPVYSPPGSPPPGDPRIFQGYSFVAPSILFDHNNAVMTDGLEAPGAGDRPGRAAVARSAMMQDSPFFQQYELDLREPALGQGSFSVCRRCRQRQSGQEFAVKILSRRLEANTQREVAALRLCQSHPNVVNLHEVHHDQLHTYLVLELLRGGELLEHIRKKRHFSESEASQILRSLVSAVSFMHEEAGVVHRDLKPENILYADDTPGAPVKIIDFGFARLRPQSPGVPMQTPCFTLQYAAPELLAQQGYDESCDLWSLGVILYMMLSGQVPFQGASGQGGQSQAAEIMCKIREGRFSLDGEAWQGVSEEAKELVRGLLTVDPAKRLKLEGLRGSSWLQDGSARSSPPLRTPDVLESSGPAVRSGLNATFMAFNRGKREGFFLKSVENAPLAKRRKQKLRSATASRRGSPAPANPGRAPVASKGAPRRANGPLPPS
Sequence of Protein kinase C beta type (Homo sapiens) (P05771 2-671 limits assumed): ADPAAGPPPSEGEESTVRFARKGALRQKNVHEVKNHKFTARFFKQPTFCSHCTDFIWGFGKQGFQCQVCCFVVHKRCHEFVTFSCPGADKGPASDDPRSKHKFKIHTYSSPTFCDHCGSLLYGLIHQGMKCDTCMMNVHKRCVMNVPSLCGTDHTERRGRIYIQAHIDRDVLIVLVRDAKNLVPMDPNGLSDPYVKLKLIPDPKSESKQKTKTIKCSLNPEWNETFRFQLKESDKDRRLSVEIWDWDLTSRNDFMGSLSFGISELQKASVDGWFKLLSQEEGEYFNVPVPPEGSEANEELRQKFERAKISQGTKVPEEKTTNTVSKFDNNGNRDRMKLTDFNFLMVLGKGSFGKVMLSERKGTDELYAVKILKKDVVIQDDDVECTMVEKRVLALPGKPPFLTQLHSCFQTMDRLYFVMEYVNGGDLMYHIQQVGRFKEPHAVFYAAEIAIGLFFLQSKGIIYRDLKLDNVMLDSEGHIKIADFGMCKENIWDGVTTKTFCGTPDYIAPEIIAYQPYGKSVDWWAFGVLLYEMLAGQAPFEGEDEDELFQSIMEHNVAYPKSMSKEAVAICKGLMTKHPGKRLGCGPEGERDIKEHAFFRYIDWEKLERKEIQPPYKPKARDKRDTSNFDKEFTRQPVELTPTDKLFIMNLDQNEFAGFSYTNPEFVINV
Sequence of Protein kinase C eta type (Homo sapiens) (P24723 whole entry): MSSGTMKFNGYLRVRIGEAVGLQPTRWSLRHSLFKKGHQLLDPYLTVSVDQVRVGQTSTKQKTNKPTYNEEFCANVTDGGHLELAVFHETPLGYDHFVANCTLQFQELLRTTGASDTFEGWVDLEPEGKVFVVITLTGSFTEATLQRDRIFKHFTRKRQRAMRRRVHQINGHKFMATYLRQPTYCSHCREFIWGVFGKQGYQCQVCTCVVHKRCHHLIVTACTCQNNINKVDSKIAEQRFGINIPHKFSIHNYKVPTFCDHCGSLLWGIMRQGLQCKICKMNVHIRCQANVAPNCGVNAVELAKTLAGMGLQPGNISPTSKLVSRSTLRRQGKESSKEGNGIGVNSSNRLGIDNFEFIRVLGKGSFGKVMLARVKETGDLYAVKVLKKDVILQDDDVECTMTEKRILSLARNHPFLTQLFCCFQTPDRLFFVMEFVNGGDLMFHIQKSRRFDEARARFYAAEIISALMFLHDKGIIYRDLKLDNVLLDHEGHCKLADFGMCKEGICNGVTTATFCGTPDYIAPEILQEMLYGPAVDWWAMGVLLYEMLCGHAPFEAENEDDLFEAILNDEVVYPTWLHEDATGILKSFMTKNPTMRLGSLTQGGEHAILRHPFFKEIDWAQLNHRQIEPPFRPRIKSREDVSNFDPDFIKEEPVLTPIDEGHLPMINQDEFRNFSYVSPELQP
Sequence of Ribosomal protein S6 kinase beta-1 (Homo sapiens) (P23443 whole entry, looked up): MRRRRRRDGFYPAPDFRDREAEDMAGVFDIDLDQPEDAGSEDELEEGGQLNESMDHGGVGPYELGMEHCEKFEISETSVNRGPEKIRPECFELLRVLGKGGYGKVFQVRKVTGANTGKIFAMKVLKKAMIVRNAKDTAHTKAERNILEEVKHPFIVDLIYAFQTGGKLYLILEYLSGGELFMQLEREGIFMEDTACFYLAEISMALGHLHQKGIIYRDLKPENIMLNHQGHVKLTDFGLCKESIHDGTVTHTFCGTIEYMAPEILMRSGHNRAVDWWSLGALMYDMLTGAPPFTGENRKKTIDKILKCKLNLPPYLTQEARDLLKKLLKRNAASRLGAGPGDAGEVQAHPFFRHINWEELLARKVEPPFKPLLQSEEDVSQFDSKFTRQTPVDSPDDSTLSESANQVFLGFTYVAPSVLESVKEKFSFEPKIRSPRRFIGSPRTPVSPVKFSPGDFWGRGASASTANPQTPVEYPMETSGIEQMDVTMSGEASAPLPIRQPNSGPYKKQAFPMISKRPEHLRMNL

## CN(C)C(=O)O[C@@H]1CN[C@@H](C#Cc2cc3ncnc(Nc4ccc(OCc5cccc(F)c5)c(Cl)c4)c3s2)C1
[1]
  inhibition: 0.14%
[2]
  inhibition: 1.14%
[3]
  inhibition: -0.75%
[4]
  inhibition: 0.85%
[5]
  inhibition: 0.39%
[6]
  inhibition: 2.9%
[7]
  inhibition: -1.34%
[8]
  inhibition: 2.41%
[9]
  inhibition: 0.37%
[10]
  inhibition: 1.14%
[11]
  inhibition: 0.77%
[12]
  inhibition: 0.67%
[13]
  inhibition: 1.2%
[14]
  inhibition: 0.33%
[15]
  inhibition: 1.13%
[16]
  inhibition: -1.27%
[17]
  inhibition: 2.12%
[18]
  inhibition: 4.86%
[19]
  inhibition: 1.38%
[20]
  inhibition: -1.57%

## Cc1cc(Cl)cc2c1NC(=O)C2=NNc1ccc(S(N)(=O)=O)cc1
[1]
  inhibition: 0.98%
[2]
  inhibition: 2.69%
[3]
  inhibition: 0.17%
[4]
  inhibition: -0.38%
[5]
  inhibition: 3.06%
[6]
  inhibition: 2.08%
[7]
  inhibition: 2.85%
[8]
  inhibition: 3.47%
[9]
  inhibition: 0.25%
[10]
  inhibition: 2.34%
[11]
  inhibition: 0.95%
[12]
  inhibition: 1.21%
[13]
  inhibition: 1.37%
[14]
  inhibition: 0.07%
[15]
  inhibition: -0.61%
[16]
  inhibition: 0.78%
[17]
  inhibition: 2.56%
[18]
  inhibition: -0.95%
[19]
  inhibition: 2.95%
[20]
  inhibition: 0.4%

## OCc1ccc(-c2nc(-c3ccccn3)c(-c3ccc4c(c3)OCO4)[nH]2)cc1
[1]
  inhibition: 0.27%
[2]
  inhibition: -0.19%
[3]
  inhibition: 0.91%
[4]
  inhibition: 1.33%
[5]
  inhibition: 4.12%
[6]
  inhibition: 3.7%
[7]
  inhibition: 1.01%
[8]
  inhibition: 3.89%
[9]
  inhibition: 2.09%
[10]
  inhibition: 3.2%
[11]
  inhibition: 3.18%
[12]
  inhibition: 1.99%
[13]
  inhibition: 1.95%
[14]
  inhibition: 1.27%
[15]
  inhibition: 2.06%
[16]
  inhibition: 0.21%
[17]
  inhibition: 0.2%
[18]
  inhibition: 3.79%
[19]
  inhibition: 1.71%
[20]
  inhibition: 1.49%

## Cc1nc(-c2ccccc2)n2nc(NCCCN3CCOCC3)ncc12
[1]
  inhibition: 6.14%
[2]
  inhibition: 2.64%
[3]
  inhibition: 0.51%
[4]
  inhibition: 0.04%
[5]
  inhibition: 0.53%
[6]
  inhibition: 1.08%
[7]
  inhibition: 2.47%
[8]
  inhibition: 3.6%
[9]
  inhibition: 1.34%
[10]
  inhibition: 2.24%
[11]
  inhibition: 2.52%
[12]
  inhibition: 2.1%
[13]
  inhibition: 2.12%
[14]
  inhibition: -0.23%
[15]
  inhibition: 0.9%
[16]
  inhibition: -0.19%
[17]
  inhibition: 0.04%
[18]
  inhibition: 0.77%
[19]
  inhibition: 4.23%
[20]
  inhibition: 2.71%

## Nc1nccc(-c2c(-c3ccc(F)cc3)nn3cc(C(F)(F)F)ccc23)n1
[1]
  inhibition: -3.46%
[2]
  inhibition: -4.53%
[3]
  inhibition: -0.89%
[4]
  inhibition: -2.82%
[5]
  inhibition: -0.99%
[6]
  inhibition: -2.88%
[7]
  inhibition: 1.24%
[8]
  inhibition: -1.94%
[9]
  inhibition: -0.77%
[10]
  inhibition: -3%
[11]
  inhibition: -0.37%
[12]
  inhibition: 0.74%
[13]
  inhibition: 2.17%
[14]
  inhibition: 0.05%
[15]
  inhibition: 1.25%
[16]
  inhibition: -1.02%
[17]
  inhibition: 0.52%
[18]
  inhibition: -1.68%
[19]
  inhibition: 1.15%
[20]
  inhibition: -1.38%

## Cc1cc(O)cc(C)c1/C=C/c1cncc(C(=O)N(C)C)c1
[1]
  inhibition: 0.02%
[2]
  inhibition: 0.32%
[3]
  inhibition: 0.83%
[4]
  inhibition: 1.36%
[5]
  inhibition: 2%
[6]
  inhibition: 4.09%
[7]
  inhibition: 1.39%
[8]
  inhibition: 2.46%
[9]
  inhibition: 0.39%
[10]
  inhibition: 3.03%
[11]
  inhibition: 4.18%
[12]
  inhibition: 1.98%
[13]
  inhibition: 0.93%
[14]
  inhibition: 0.28%
[15]
  inhibition: 1.71%
[16]
  inhibition: 0.67%
[17]
  inhibition: 1.26%
[18]
  inhibition: 3%
[19]
  inhibition: 4.61%
[20]
  inhibition: 1.75%

## FC(F)(F)c1ccc(-c2nn3ncccc3c2-c2ccnc(Nc3ccc4c(c3)OCCO4)n2)cc1
[1]
  inhibition: 7.63%
[2]
  inhibition: 5.17%
[3]
  inhibition: 6.18%
[4]
  inhibition: 4.64%
[5]
  inhibition: 3.36%
[6]
  inhibition: 4.3%
[7]
  inhibition: 5.05%
[8]
  inhibition: 6.41%
[9]
  inhibition: 1.5%
[10]
  inhibition: 2.06%
[11]
  inhibition: 1.11%
[12]
  inhibition: 6.1%
[13]
  inhibition: 6.96%
[14]
  inhibition: 0.99%
[15]
  inhibition: 1.28%
[16]
  inhibition: 8.14%
[17]
  inhibition: 11.9%
[18]
  inhibition: 1.27%
[19]
  inhibition: 6.69%
[20]
  inhibition: 5.17%

## CS(=O)(=O)CCNCc1nc(-c2ccc3ncnc(Nc4ccc(OCc5cccc(C(F)(F)F)c5)cc4)c3c2)cs1
[1]
  inhibition: 4.26%
[2]
  inhibition: 2.95%
[3]
  inhibition: -0.6%
[4]
  inhibition: 0.82%
[5]
  inhibition: 0.64%
[6]
  inhibition: 1.57%
[7]
  inhibition: 1.54%
[8]
  inhibition: 2.66%
[9]
  inhibition: 1.22%
[10]
  inhibition: 1.83%
[11]
  inhibition: 0.07%
[12]
  inhibition: 1.46%
[13]
  inhibition: 0.51%
[14]
  inhibition: -0.15%
[15]
  inhibition: -0.72%
[16]
  inhibition: 0.26%
[17]
  inhibition: 1.43%
[18]
  inhibition: 3.05%
[19]
  inhibition: 2.2%
[20]
  inhibition: 0.96%

## O=C1Nc2ccc(-c3cccnc3)cc2C1=Cc1cc(Br)c(O)c(Br)c1
[1]
  inhibition: 0.24%
[2]
  inhibition: -0.62%
[3]
  inhibition: 0.92%
[4]
  inhibition: 1.01%
[5]
  inhibition: 3.3%
[6]
  inhibition: 3.39%
[7]
  inhibition: 0.89%
[8]
  inhibition: 2.67%
[9]
  inhibition: 2.32%
[10]
  inhibition: 2.15%
[11]
  inhibition: 3.18%
[12]
  inhibition: 1.62%
[13]
  inhibition: 1.19%
[14]
  inhibition: 1.72%
[15]
  inhibition: 2.45%
[16]
  inhibition: 0.24%
[17]
  inhibition: -1.03%
[18]
  inhibition: 3.09%
[19]
  inhibition: 0.7%
[20]
  inhibition: 4.09%

## NS(=O)(=O)c1cccc(-c2cc3ccncc3cc2OCc2ccccc2)c1
[1]
  inhibition: 0.79%
[2]
  inhibition: -0.95%
[3]
  inhibition: 1.07%
[4]
  inhibition: 0.42%
[5]
  inhibition: 6.93%
[6]
  inhibition: 5.54%
[7]
  inhibition: 2.88%
[8]
  inhibition: 6.76%
[9]
  inhibition: 1.84%
[10]
  inhibition: 1.18%
[11]
  inhibition: 0.97%
[12]
  inhibition: 1.81%
[13]
  inhibition: 3.34%
[14]
  inhibition: 1.18%
[15]
  inhibition: 1.96%
[16]
  inhibition: -0.33%
[17]
  inhibition: 0.71%
[18]
  inhibition: 2.45%
[19]
  inhibition: 2.7%
[20]
  inhibition: 3.28%

## Nc1ccc(C#Cc2cncnc2Nc2ccc(OCc3cccc(F)c3)c(Cl)c2)cc1
[1]
  inhibition: -1.73%
[2]
  inhibition: 0.19%
[3]
  inhibition: 1.04%
[4]
  inhibition: 1.18%
[5]
  inhibition: 1.3%
[6]
  inhibition: -0.19%
[7]
  inhibition: 1.93%
[8]
  inhibition: 3.14%
[9]
  inhibition: 0.9%
[10]
  inhibition: 0.85%
[11]
  inhibition: -0.28%
[12]
  inhibition: 3.59%
[13]
  inhibition: 2.77%
[14]
  inhibition: 0.42%
[15]
  inhibition: 1.03%
[16]
  inhibition: 1.2%
[17]
  inhibition: 2.03%
[18]
  inhibition: 4.79%
[19]
  inhibition: 2.72%
[20]
  inhibition: -0.9%

## CCOc1nccc2c1nc(-c1nonc1N)n2CC
[1]
  inhibition: 2.25%
[2]
  inhibition: 5.56%
[3]
  inhibition: 1.28%
[4]
  inhibition: 2.92%
[5]
  inhibition: 13.2%
[6]
  inhibition: 45.4%
[7]
  inhibition: 6.75%
[8]
  inhibition: 27.6%
[9]
  inhibition: 13.4%
[10]
  inhibition: 56.5%
[11]
  inhibition: 1.85%
[12]
  inhibition: 3.12%
[13]
  inhibition: 9.17%
[14]
  inhibition: -0.03%
[15]
  inhibition: 1.03%
[16]
  inhibition: 11.6%
[17]
  inhibition: 39.7%
[18]
  inhibition: 7.44%
[19]
  inhibition: 24.1%
[20]
  inhibition: 3.01%

## N#Cc1c(NC(=O)c2ccccc2F)sc2c1CCCC2
[1]
  inhibition: 1.07%
[2]
  inhibition: -1.26%
[3]
  inhibition: 0.23%
[4]
  inhibition: -0.14%
[5]
  inhibition: -2.83%
[6]
  inhibition: -2.33%
[7]
  inhibition: -1.11%
[8]
  inhibition: -0.35%
[9]
  inhibition: -0.91%
[10]
  inhibition: -0.98%
[11]
  inhibition: -1.52%
[12]
  inhibition: -0.5%
[13]
  inhibition: 0.91%
[14]
  inhibition: -0.76%
[15]
  inhibition: 1.15%
[16]
  inhibition: 0.38%
[17]
  inhibition: 1.07%
[18]
  inhibition: -2.89%
[19]
  inhibition: 1.15%
[20]
  inhibition: 0.73%
